Records with an inconclusive call do not appear. Activity calls are given as the source filed them. Rule for the calls: active = hit-call score of the fitted dose curve at least 0.9, where 1 is the maximum; inconclusive = response in the unintended direction; inactive = score below 0.9.

The test deals with Bile acid receptor (Homo sapiens) (UniProt Q96RI1). Nature of the test: ATG_FXR_TRANS: Attagene TRANS-FACTORIAL HepG2 Assay for Farnesoid X Receptor (FXR) (AID 2282979).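 Note: hits raise reporter mRNA above DMSO so AC50 marks FXR activation.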 The following applies: HepG2 Attagene TRANS FXR-GAL4 reporter transcription. On the procedure: ATG_TRANS is a cell-based, multiplexed-readout assay that uses HepG2, a human liver cell line, with measurements taken at 24 hours after chemical dosing in a 24-well plate.ATG_FXR_TRANS is one of 30 assay component(s) measured or calculated from the ATG_TRANS assay. It is designed to make measurements of mRNA induction, a form of inducible reporter, as detected with fluorescence intensity signals by Reverse transcription polymerase chain reaction (RT-PCR) and Capillary electrophoresis technology.Data from the assay component ATG_FXR_TRANS was analyzed into 1 assay endpoint. This assay endpoint, ATG_FXR_TRANS, was analyzed in the positive analysis fitting direction relative to DMSO as the negative control and baseline of activity. Using a type of inducible reporter, measures of mRNA for gain-of-signal activity can be used to understand the reporter gene at the transcription factor-level as they relate to the gene NR1H4. Furthermore, this assay endpoint can be referred to as a primary readout, because this assay has produced multiple assay endpoints where this one serves a reporter gene function. To generalize the intended target to other relatable targets, this assay endpoint is annotated to the nuclear receptor intended target family, where the subfamily is non-steroidal.
Chain of Bile acid receptor (Homo sapiens) (Q96RI1 whole entry, looked up, the tested form may be a part): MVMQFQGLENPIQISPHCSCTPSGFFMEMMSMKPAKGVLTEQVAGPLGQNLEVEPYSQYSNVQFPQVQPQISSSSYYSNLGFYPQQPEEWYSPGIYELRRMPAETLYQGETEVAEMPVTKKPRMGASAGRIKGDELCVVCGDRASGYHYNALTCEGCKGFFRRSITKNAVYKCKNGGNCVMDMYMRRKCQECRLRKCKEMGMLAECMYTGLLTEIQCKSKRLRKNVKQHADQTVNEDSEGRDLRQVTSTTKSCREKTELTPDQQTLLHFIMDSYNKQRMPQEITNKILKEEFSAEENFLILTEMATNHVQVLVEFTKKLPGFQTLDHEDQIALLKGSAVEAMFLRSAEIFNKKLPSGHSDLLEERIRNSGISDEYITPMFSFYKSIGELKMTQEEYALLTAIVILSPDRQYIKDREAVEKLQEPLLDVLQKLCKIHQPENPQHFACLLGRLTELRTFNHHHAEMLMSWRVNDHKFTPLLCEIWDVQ
Human liver HepG2 cells are transiently transfected with multiple reporter transcription units (MRTUs) in 6-well plates using FuGene 6 reagent (Roche; 3 ml FuGene/1 mg DNA). The MRTU constructs are regulated by a cis-regulating element (promoter). […] A major difference between the CIS and TRANS system is that in CIS activities of endogenous TFs are measured, whereas the TRANS assay evaluates changes in activities of exogenous, chimeric NR-Gal4 proteins. […] At the end of 24 hour incubation, total RNA was isolated using TriZol reagent (Invitrogen). The isolated RNA is then reverse-transcribed using oligo(dT) primer and Mo-MLV reverse transcriptase (Invitrogen) with DNAse I (Ambion) treatment for 30 min. The one-tenth of the produced cDNA was amplified by PCR using Taq DNA polymerase (Invitrogen) and two reporter sequence-specific primers. The PCR products were fluorescently labeled by primer extension with 6-arboxyfluorescein (6-FAM) 5'-labeled reporter sequence-specific primer (2 min at 95 C, 20 s at 68 C and 10 min at 72 C) and these products were digested with 5U of HpaI (New England Biolabs) for 2h at 37 C. The fragments were purified using Qiaquick PCR columns (Qiagen), analyzed on an ABI 3130xL genetic analyzer (Applied Biosystems) with peak positions identified by using a set of X-rhodamine (ROX)-labeled MapMarker1000 molecular weight standards (BioVentures). The raw capillary electrophoresis data was processed using Attagraph software (Attagene).
With `CCCCCC[C@@H](O)C/C=C\CCCCCCCC(=O)O`, the molecule was classed as inactive.

Regarding `O=C1NC(=O)[C@@H]2CC=CC[C@H]12`, the molecule was called inactive.

Take `COc1c2occc2cc2ccc(=O)oc12`: the molecule was called inactive.

With `C=CC(C)(CCC=C(C)C)OC(=O)c1ccccc1` (centres undefined), the call was inactive.

On to `CCOc1ccc2c(c1)C(C)CC(C)(C)N2` (centres undefined), for which the outcome was inactive.

As for `O=C(O)Cc1c[nH]c2ccccc12`, the call was inactive.

In general, AC50 refers to the concentration giving half of the maximal activity seen. Turning to `CCCCCCCCCCCCCCCCCC[N+](C)(C)C`, the AC50 is 15.9 µM (active).

Turning to `NC(=O)c1ccc([N+](=O)[O-])cc1Cl`, the result was inactive.

On to `C/C=C(\C)C(=O)OCC/C=C\CC`, for which the call was inactive.

For the molecule `CCC(=O)OCc1ccc(OC)cc1`, the outcome was inactive.

As to `C=C(C)C(=O)OCC1CCCO1` (centres undefined), the molecule was called inactive.

For `CC1=CCCC(C)(C)C12CCC(C)O2` (centres undefined), the molecule was called inactive.

As to `CNC[C@H](O)[C@@H](O)[C@H](O)[C@H](O)CO`, the call was inactive.

As for `CN1CCCC1`, the result was inactive.

Take `COc1ccc2ccccc2c1`: the call was inactive.

On to `Cc1cc(-n2nc3ccc(Cl)cc3n2)c(O)c(C(C)(C)C)c1`, for which the molecule was called inactive.

With `CCCc1c(OCCCCc2nn[nH]n2)ccc(C(C)=O)c1O`, the call was inactive.

On to `CCCCCC1CCCC(=O)O1` (centres undefined), for which the call was inactive.

Consider `Oc1ccc(Oc2ccccc2)cc1`, for which the molecule was called inactive.

Take `CCO[Si](CCCN)(OCC)OCC`: the outcome was inactive.

`CC(=O)OC(C)(C)Cc1ccccc1`: the molecule was called inactive.

On to `CCCCCCCCCC/C=C/C1CC(=O)OC1=O` (centres undefined), for which the molecule was classed as inactive.

For the molecule `c1cc(N(CC2CO2)CC2CO2)ccc1Cc1ccc(N(CC2CO2)CC2CO2)cc1` (centres undefined), the outcome was inactive.

With `[O-][n+]1ccc(Cl)cc1`, the molecule was called inactive.

As for `COC(=O)CCSCCC(=O)OC`, the outcome was inactive.

Consider `CC(C)CC(=O)CC(C)CC(C)C` (centres undefined), for which the molecule was classed as inactive.

For the molecule `COC(=O)[C@]1(C)CCC[C@@]2(C)[C@H]1CC=C1C=C(C(C)C)CC[C@@H]12`, the AC50 is 33 µM (active).

In the case of `CCCCNC(N)=O`, the call was inactive.

On to `CC(C)(C)NC(=O)[C@@H]1CN(Cc2cccnc2)CCN1C[C@@H](O)C[C@@H](Cc1ccccc1)C(=O)N[C@H]1c2ccccc2C[C@H]1O`, for which the outcome was inactive.

For the molecule `CCOC(=O)CC(=O)OCC`, the molecule was classed as inactive.

For `O=[N+]([O-])c1ccc2nc[nH]c2c1`, the call was inactive.

`NC(N)=Nc1nc(CSCCC(N)=NS(N)(=O)=O)cs1`: the outcome was inactive.

Take `O=C(CC(C(=O)OC1CCCCC1)S(=O)(=O)O)OC1CCCCC1` (centres undefined): the molecule was classed as inactive.

Take `Clc1ccccn1`: the outcome was inactive.

Regarding `c1ccc(CNc2ncnc3nc[nH]c23)cc1`, the outcome was inactive.

Consider `Oc1cccc2ccccc12`, for which the molecule was classed as inactive.

Take `Cc1cc2nc3c(=O)[nH]c(=O)nc-3n(C[C@H](O)[C@H](O)[C@H](O)CO)c2cc1C`: the outcome was inactive.

Consider `Oc1ccc(Cl)cc1C1CCCC1`, for which the AC50 was 18.5 µM (active).

For `CC/C=C/CCO`, the result was inactive.

For the origin of these results see PubChem BioAssay (EPA / NIEHS).
